# According to PubChem BioAssay AID1117353 (Cheminformatics & Chemogenomics Research Group (CCRG), …, 2015):
# Activity calls are given as the source filed them. No stated cut-off is given here; in the data, active means inhibition above about 50%; inactive means the rest.
# Molecular target: Vascular endothelial growth factor receptor 2 (Homo sapiens) (UniProt P35968)
# Test: Biochemical primary assay, inhibitors of H. sapiens VEGFR2, LANCE Ultra time-resolved FRET readout, NPC library (AID 1117353)
# Conditions: LANCE Ultra TR-FRET kinase assay; series mostly up to 20 µM
# Vascular endothelial growth factor receptor 2 (Homo sapiens), sequence (P35968 whole entry, looked up): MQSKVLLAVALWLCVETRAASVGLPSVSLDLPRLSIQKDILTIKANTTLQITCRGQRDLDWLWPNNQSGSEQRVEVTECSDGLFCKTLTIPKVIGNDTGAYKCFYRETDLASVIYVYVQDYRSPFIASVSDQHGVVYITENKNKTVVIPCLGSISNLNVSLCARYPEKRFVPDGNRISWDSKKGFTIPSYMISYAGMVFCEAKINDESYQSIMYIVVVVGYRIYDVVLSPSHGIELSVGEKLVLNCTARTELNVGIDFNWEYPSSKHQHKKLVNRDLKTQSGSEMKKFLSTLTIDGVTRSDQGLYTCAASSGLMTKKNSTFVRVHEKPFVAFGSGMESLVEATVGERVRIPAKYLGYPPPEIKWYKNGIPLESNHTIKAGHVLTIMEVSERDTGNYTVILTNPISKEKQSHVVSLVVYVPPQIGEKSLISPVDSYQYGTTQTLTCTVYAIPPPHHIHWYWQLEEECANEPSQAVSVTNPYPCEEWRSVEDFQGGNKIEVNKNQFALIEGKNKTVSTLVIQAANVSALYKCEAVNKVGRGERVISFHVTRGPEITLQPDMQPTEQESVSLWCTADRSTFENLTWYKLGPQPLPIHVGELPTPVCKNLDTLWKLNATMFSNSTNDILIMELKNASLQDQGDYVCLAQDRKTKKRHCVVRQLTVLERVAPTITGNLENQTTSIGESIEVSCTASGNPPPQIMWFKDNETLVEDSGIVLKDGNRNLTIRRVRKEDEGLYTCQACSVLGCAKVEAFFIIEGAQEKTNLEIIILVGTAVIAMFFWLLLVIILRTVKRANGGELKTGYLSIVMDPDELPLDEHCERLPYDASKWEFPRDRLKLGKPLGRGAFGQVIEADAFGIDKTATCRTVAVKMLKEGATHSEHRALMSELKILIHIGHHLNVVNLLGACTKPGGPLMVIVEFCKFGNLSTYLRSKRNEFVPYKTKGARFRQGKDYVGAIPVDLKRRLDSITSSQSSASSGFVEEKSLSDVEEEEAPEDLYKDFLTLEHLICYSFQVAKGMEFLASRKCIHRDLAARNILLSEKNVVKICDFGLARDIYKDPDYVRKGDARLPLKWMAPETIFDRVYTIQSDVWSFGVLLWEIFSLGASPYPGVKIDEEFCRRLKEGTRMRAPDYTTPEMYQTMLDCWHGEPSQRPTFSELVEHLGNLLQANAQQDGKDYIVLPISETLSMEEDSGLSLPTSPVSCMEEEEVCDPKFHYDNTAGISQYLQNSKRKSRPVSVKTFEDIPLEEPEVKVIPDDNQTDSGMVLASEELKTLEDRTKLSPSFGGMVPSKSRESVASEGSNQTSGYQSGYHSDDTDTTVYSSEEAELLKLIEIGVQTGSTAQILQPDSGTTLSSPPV
row,SMILES,outcome
1,O=C(CCl)c1ccc(Cl)cc1Cl,inactive
2,Cc1ccc([N+](=O)[O-])[c]2c1[O][Hg]2,inactive
3,C=C(C)[C@H]1Cc2c(ccc3c2O[C@@H]2COc4cc(OC)c(OC)cc4[C@@H]2C3=O)O1,inactive
